Measurements: ChEMBL document CHEMBL4513216, “Probing the Open Global Health Chemical Diversity Library for Multistage-Active Starting Points for Next-Generation Antimalarials” (ACS Infect Dis, 2020)
The campaign covered roughly 69,000 compounds. About 8,600 (12%) showed an effect of 50% or more. The sample holds strong results, similar compounds and a random draw of the others, so the mix is not that of the screen.

test system: Plasmodium berghei; assay: Screen against P. berghei liver stage (PbLuc), transformed with Luciferase, at 10uM; type: functional, HepG2; details: tested at 10 uM

| Structure (SMILES) | INHIBITION [%] |
| --- | --- |
| COc1ccc(C(=O)C2CCCN(Cc3ccc(C)o3)C2)c(OC)c1 (configuration not stated) | 42.9 |
| CCOC1Sc2nnc(C)n2N=C1c1ccc(Br)cc1 (configuration not stated) | 18.2 |
| O=C(c1cn(-c2cccc(Cl)c2F)nn1)N1CCCSCC1 | -134 |
| CN(CCNC(=O)NCc1ccsc1)C1CCCC1 | -43.5 |
| CC(C)OCCSc1nnnn1C1CCOCC1 | 26.9 |
| CC(C)(C)c1n[nH]cc1CNC1CCC(O)CC1 (configuration not stated) | 5.87 |
| NC(=O)C1CN(c2ccc3c(Cl)ccnc3c2F)CCO1 (configuration not stated) | -22.4 |
| Cc1nc(C(=O)N2CCN(c3ccc(Cl)c(Cl)c3)CC2)cs1 | 90.3 |
| COCCn1ccc2c(C(=O)O)cccc21 | 17.7 |
| O=C(CCn1cncn1)NC1CCS(=O)(=O)C1 (configuration not stated) | 49.9 |
| COc1ccccc1OCC(=O)NS(=O)(=O)c1cccnc1 | 29.8 |
| CN(C)c1ncnc2c1CCN(S(=O)(=O)c1ccccc1C(F)(F)F)C2 | 30.3 |
| CCc1nc(CCNC(=O)C2CC2)sc1C | 2.69 |
| COc1ccc(CN2CCN(C(C)=O)CC3(CC(=O)N(C)C3)C2)cc1 (configuration not stated) | -7.6 |
| Cc1cncc(C2CCCN(Cc3ccncc3)C2)n1 (configuration not stated) | 60.4 |
| CN1[C@H](CN2CCCC2)C[C@@H]2CN(C(=O)Cc3ccsc3)CC[C@@H]21 | -8.51 |
| Cc1csc(N2CCCN(C(=O)c3csc(C)n3)CC2)n1 | 37.9 |
| COCCN1CCN(CCCS(C)(=O)=O)CC1C (configuration not stated) | 25.7 |
| COCCc1ncc(CN2CCCC(C(=O)c3ccccc3)C2)cn1 (configuration not stated) | 36.8 |
| O=C(NCC1COCc2c(-c3ccncc3)nnn2C1)[C@H]1CCCO1 (some centres not stated) | -34.6 |
| c1cnn(CC2CCCN2c2ncnc3c2CCC3)c1 (configuration not stated) | 59.7 |
| Cc1nc(CN2CCN(c3ccc(Cl)cn3)CC2)no1 | -52.4 |
| Cn1cccc1C(=O)N1CCc2c(CNS(C)(=O)=O)cncc2C1 | -7.29 |

| Structure (SMILES) | INHIBITION [%] |
| --- | --- |
| COC(=O)C1CCN(C(=O)Cn2ccc(-c3ccsc3)n2)CC1 | -46.4 |
| Cn1cnc2c1C(COCC1CC1)CN(c1ncccn1)C2 (configuration not stated) | -32 |
| CC(C)(O)CCc1ccc(C(=O)N2CCN(CC3CCCC3)CC2)cc1 | 26.6 |
| COc1ccc(F)cc1C(=O)C1CCCN(Cc2ccc(C)s2)C1 (configuration not stated) | 43.9 |
| Cc1ccc(Oc2ncccc2CNC(=O)C2COC(=O)N2)c(F)c1F (configuration not stated) | 12.9 |
| CC(C)c1nnc(NC(=O)N2CCCC2c2ccncc2)s1 (configuration not stated) | -32.3 |
| COc1ccc(CCNC(=O)Cn2ncc3c2c(C)nn3C)cc1 | 28.4 |
| COCCN1CCN(CCS(C)(=O)=O)CC1C (configuration not stated) | -73.1 |
| CS(=O)(=O)N1CCN(C(=O)c2cnn3c2OCCC3)CC1 | 31.6 |
| O[C@@H]1CN(c2nc3ccccc3o2)CC[C@H]1c1ccc2c(c1)OCO2 | 39.3 |
| CCOC(=O)[C@]12CCCN(Cc3nccs3)C[C@H]1CN(CC(C)C)C2 | -13 |
| O=S(=O)(NCCc1ccccc1C(F)(F)F)N1CCOCC1 | 24.3 |
| COCCc1noc(CN2CCC(c3ccccc3C(=O)O)C2)n1 (configuration not stated) | 35.7 |
| CCOc1ccc2c(c1)C=C(C(=O)NC(C)Cn1cccn1)CO2 (configuration not stated) | 2.91 |
| Cc1cc(=O)n2nc(Oc3cccc(C(N)=O)c3)sc2n1 | 3.84 |
| Cc1nc(CN2C(=O)CCC23CCN(Cc2ccco2)CC3)cs1 | 3.17 |
| N#Cc1cc(Cl)ccc1N1CCOC(C(N)=O)C1 (configuration not stated) | 32.5 |
| Cc1cnn(CC2CCCCN2c2ncnc3ccccc23)c1 (configuration not stated) | -34.6 |
| Cc1ccc(-c2ccccc2CC2CNCCNC2=O)c(C)c1 (configuration not stated) | 33 |
| CCN1CCc2[nH]nc(C(=O)N3CCCC3C)c2C1 (configuration not stated) | -65.2 |
| COC(C)c1cccc(NCc2ccsc2)c1 (configuration not stated) | 32.8 |
| Fc1ccc(CN2CCC(F)(F)C3(CCN(c4cnccn4)C3)C2)cc1 (configuration not stated) | 1.61 |
| O=C(NCc1nnc2n1CCCCC2)N1CCc2ccccc2C1 | 41.2 |

| Structure (SMILES) | INHIBITION [%] |
| --- | --- |
| Cc1cnc(N2CCCC3(CCOCC3)C2)nc1 | -22.1 |
| CC(C)(O)CCc1ccc(C(=O)N2Cc3cnn(CCO)c3C2)cc1 | 73 |
| CCOC(=O)[C@]12CCCN(Cc3nccs3)C[C@H]1CN(C(C)C)C2 | 76.4 |
| CC(C)S(=O)(=O)NCc1cccnc1Oc1ccc(F)cc1F | 56.3 |
| O=C1OCCN1CCSc1nnnn1CC(F)(F)F | 42.4 |
| CCOC(=O)Cn1c(=O)c(OCC)nc2cnccc21 | 42.6 |
| Nc1cc(N2CCCC(CO)(Cc3ccccc3F)C2)nc(N)n1 (configuration not stated) | 75.1 |
| O=C(NCc1ncc[nH]1)c1c(F)cccc1I | 25.5 |
| Cc1ccc2c(c1)CCC2NC(=O)N1CCC(C(N)=O)CC1 (configuration not stated) | 10.1 |
| O=S(=O)(C1CC1)N1Cc2nccn2CC(Cn2cncn2)C1 (configuration not stated) | 68.3 |
| COc1ncc(Cl)c(NCc2ccc([S+](C)[O-])cc2)n1 (configuration not stated) | 61.1 |
| CN(Cc1ccncn1)c1nccc(CCC(F)(F)F)n1 | 59.3 |
| Cc1ccc(N2CCC3(CN(Cc4cccs4)CCC3(F)F)C2)nn1 (configuration not stated) | 61.3 |
| C[C@]1(O)CCN(Cc2ncccc2F)C[C@@H]1Oc1ccccc1 | -11.7 |
| CCc1nnc2n1CCN(C(C(N)=O)c1ccc(F)cc1)C2 (configuration not stated) | 1.45 |
| Cn1cnc(S(=O)(=O)N2CC3(CCN(c4ccccc4)C3)C2)c1 | 53 |
| COc1coc(C(=O)Nc2nc(C)cs2)cc1=O | 5.03 |
| CCCc1nc(N2CC[C@@H](c3ccc4c(c3)OCO4)[C@H](O)C2)no1 | 19.4 |
| CCn1cc(Cl)c(C(=O)NCCCN(C)C)n1 | 39.1 |
| O=S(=O)(NCCc1cn2ccccc2n1)N1CCOCC1 | 1.74 |
| O=C(NCc1ccco1)N1CCC(n2cc(-c3ccccn3)nn2)CC1 | 65.6 |
